Results filed as inconclusive are left out. Where a call stands in place of a potency, no number is given. Active and inactive are the calls of the source. Calls follow the shape of the full dose curve.

Results on 40 compounds are retold here after PubChem BioAssay (NCATS).
Potency is read from the fitted curve at half-maximal effect.

Chain of Peroxisome proliferator-activated receptor delta (Homo sapiens) (Q03181 whole entry, looked up): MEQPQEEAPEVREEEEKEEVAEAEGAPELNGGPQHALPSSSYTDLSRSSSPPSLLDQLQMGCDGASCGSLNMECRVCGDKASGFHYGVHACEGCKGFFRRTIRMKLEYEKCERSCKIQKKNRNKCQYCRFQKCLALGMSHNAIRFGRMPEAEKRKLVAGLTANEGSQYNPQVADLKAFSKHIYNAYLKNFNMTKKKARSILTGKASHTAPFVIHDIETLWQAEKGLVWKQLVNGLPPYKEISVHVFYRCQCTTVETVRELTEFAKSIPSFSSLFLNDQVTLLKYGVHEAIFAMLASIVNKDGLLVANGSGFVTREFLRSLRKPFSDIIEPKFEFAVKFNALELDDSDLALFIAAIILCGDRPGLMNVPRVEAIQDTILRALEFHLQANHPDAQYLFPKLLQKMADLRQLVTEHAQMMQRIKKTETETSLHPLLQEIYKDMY

The assay has as its target Peroxisome proliferator-activated receptor delta (Homo sapiens) (UniProt Q03181). Description: qHTS assay for small molecule agonists of peroxisome proliferator-activated receptor delta signaling (AID 588534). To be noted: HEK293T PPARdelta-UAS-bla, beta-lactamase ratio, 18 h; series mostly up to 76.7 µM. The text has this:
NIH Chemical Genomics Center [NCGC] U.S. Environmental Protection Agency [EPA] National Institutes of Environmental Health Sciences [NIEHS] National Toxicology Program [NTP] NCGC Assay Overview The Peroxisome proliferator-activated receptors (PPARs) are lipid-activated transcription factors of the nuclear receptor superfamily with three distinct subtypes namely PPAR alpha, PPAR delta (also called PPAR beta) and PPAR gamma. All these subtypes heterodimerizes with Retinoid X receptor (RXR) and have different physiological functions. […] This role of PPAR delta implicates the potential use of its ligands in the treatment of metabolic disorders.
Compounds were screened in a titration series in 1536-well format. […] Concentration-response titration points for each compound were fitted to the Hill equation yielding concentrations of half-maximal stimulation (EC50) and maximal response (efficacy) values. qHTS protocol for PPAR-delta beta-lactamase assay in agonist mode [Step] [Parameter] [Value] [Description] 1. Reagent; 6 uL; 4000 cells/well 2. Incubation; 37 C for 5 hrs 3. Compounds; 23 nL; 0.59 nM to 92 uM 4. […] Incubation; 37 C for 18 hrs 6. Detection reagent; 1 uL of CCF4-dye 7. Incubation; RT for 2 hrs 8. Detection; Fluorescence; Envision plate reader
In general terms: qHTS replaces the single test concentration by a dilution series.
For the compound `C[C@H]1O[C@H](OC2[C@@H](O)[C@@H](O)C(O)[C@H](O)[C@H]2O)[C@@H](N)C[C@@H]1N=C(N)C(=O)O` (stereo not given in full), the Potency result was “inactive”.

`O=C(OCc1ccccc1)c1ccccc1O`: the Potency entry was “inactive”.

Turning to `O=c1c(-c2ccc(O)cc2)coc2cc(O)ccc12`, the Potency result is “inactive”.

Take `CCCCCCCCCC(C)=O`: the Potency result was “inactive”.

In the case of `C1CCC2(CCCCO2)OC1`, the Potency result was “inactive”.

`C=CC(=C)CCC=C(C)C`: the Potency entry is “inactive”.

With `c1ccc(Nc2cccc3ccccc23)cc1`, the Potency result is “inactive”.

As to `Cc1ccccc1O`, the Potency result is “inactive”.

Take `CC(C)NCC(O)COc1cccc2ccccc12` (stereo not given): the Potency result was “inactive”.

With `CCCCCCCCCCCCCc1ccccc1`, the Potency entry was “inactive”.

With `CC(=O)OCCC(C)C`, the Potency result was “inactive”.

Take `COc1ccc(OC)cc1`: the Potency entry is “inactive”.

`COC(=O)CCCC(=O)OC`: the Potency entry is “inactive”.

Take `CCCCCCCCCCCCCCCCCC(N)=O`: the Potency result is “inactive”.

Take `O=C1CCc2ccccc2O1`: the Potency entry was “inactive”.

As for `CC(=O)C(C)=O`, the Potency result is “inactive”.

For the compound `N[C@@H](Cc1ccc(O)c(O)c1)C(=O)O`, the Potency entry was “inactive”.

Turning to `CCC(=O)OCCc1ccccc1`, the Potency result is “inactive”.

On to `CS(C)=O`, for which the Potency entry was “inactive”.

For `Cc1cccc(O)c1C`, the Potency entry is “inactive”.

As to `CC1=C(/C=C/C(C)=C/C=C/C(C)=C\C=O)C(C)(C)CCC1`, the Potency result was “inactive”.

As for `Cc1ccc(C)c2ccccc12`, the Potency entry is “inactive”.

`O=Cc1ccccc1`: the Potency entry is “inactive”.

As for `O=C(/C=C/C=C/c1ccc2c(c1)OCO2)N1CCCCC1`, the Potency result was “inactive”.

For `CC(C)(c1ccc(OCC2CO2)cc1)c1ccc(OCC2CO2)cc1` (stereo not given), the Potency entry was “inactive”.

Take `C[C@@H]1Cc2c(Cl)cc(C(=O)N[C@@H](Cc3ccccc3)C(=O)O)c(O)c2C(=O)O1`: the Potency is 39.8 µM (active).

As for `CC(=O)c1ccccn1`, the Potency result is “inactive”.

Regarding `CCCC/C=C\CCCCCCCCCC=O`, the Potency entry is “inactive”.

For the compound `CCCCCCCCCCCCCCCC`, the Potency entry was “inactive”.

Take `CCCCCCCCCC(=O)O`: the Potency result was “inactive”.

With `NCCO/C=C/[C@H](N)C(=O)O`, the Potency entry is “inactive”.

Consider `OCCO`, for which the Potency result is “inactive”.

For `CCCCC(CC)CO` (stereo not given), the Potency result was “inactive”.

Take `CC(=O)/C=C/c1ccccc1`: the Potency entry was “inactive”.

With `CCNc1nc(N)nc(Cl)n1`, the Potency result is “inactive”.

Take `CC(=O)OC/C=C(\C)CCC=C(C)C`: the Potency entry is “inactive”.

Turning to `NC(=O)c1ncn([C@@H]2O[C@H](CO)[C@@H](O)[C@H]2O)n1`, the Potency entry was “inactive”.

In the case of `COC(=O)c1ccc(C)cc1`, the Potency result is “inactive”.

On to `O=C(O)c1cc(O)c2ccccc2c1O`, for which the Potency entry is “inactive”.

With `CC(C)=CCCC(C)CCO` (stereo not given), the Potency result was “inactive”.
